Assay outcomes (PubChem)
This is a sample that favours compounds with a hit; in the whole collection about 18% have one here.
IL-1B inflam inh – qHTS for Inhibitors of Inflammasome Signaling: IL-1-beta AlphaLISA Primary Screen; THP-1 LPS/ATP IL-1B secretion, AlphaLISA, 16 h; hits give low values; AID 743279, 2014; hit rate 4.7% among 360,000; activity change, % at 57.5 µM; in the data active means activity change below about -50%; inconclusive means mostly about -30% to -49%
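THP-1 cells pretreated 1 hr with compounds (up to 57.5 uM final), then stimulated with LPS (250 ng/mL final) plus ATP (1.25 mM final); secreted IL-1B measured by AlphaLISA after 16 hr, decreased signal indicating inhibition.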
RORgamma inh – qHTS for inhibitors of ROR gamma transcriptional activity | Nuclear receptor ROR-gamma (Mus musculus), P51450 | Drosophila S2 Gal4-RORgamma UAS-luciferase reporter, 20 h | Potency, µM (titrated, usually from 53.6 µM), without a hit: at the highest dose activity change, negative = inhibition, most hits filed as inhibitors | hit rate 5.4% among 310,000 | AID 2551, 2010; further: potency means the concentration at half of the fitted maximal effect; nearly all actives have a fitted effect of over 60% in size
Target sequence (P51450 whole entry, looked up, the tested form may be a part): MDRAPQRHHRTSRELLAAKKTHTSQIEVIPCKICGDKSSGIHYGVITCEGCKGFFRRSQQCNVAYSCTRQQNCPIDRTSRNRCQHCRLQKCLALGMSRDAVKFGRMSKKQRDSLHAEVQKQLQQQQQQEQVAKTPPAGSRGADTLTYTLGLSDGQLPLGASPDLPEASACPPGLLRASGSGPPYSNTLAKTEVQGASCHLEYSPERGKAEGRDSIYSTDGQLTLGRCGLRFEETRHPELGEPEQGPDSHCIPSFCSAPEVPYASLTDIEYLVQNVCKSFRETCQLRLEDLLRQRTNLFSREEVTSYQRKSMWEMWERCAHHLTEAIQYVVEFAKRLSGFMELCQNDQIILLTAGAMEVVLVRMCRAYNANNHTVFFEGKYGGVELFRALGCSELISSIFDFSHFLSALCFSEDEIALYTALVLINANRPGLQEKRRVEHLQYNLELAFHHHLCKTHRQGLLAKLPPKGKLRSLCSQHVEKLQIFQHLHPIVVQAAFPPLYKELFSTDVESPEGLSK
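ROR gamma transcriptional activity was tracked as Gal4-UAS luciferase output in stably transfected Drosophila Schneider cells, with compound added 1 hr before 700 uM copper sulfate induction and a 20 hr ambient-temperature incubation.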
LDHA inh – qHTS assay for inhibitors of human lactate dehydrogenase; purified LDHA, NADH/diaphorase-resazurin fluorescence; hits give low values; AID 1347041, 2019; activity change, % (values are at about 110 or 230 µM); hit rate 0.15% among 480,000; in the data active means activity change below about -30%; inconclusive means mostly about -25% to -30%;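 further: plate controls were DMSO wells for no effect and wells without enzyme for full effect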
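Resorufin fluorescence (ex540/em590), read at 0 and 20 min after diaphorase/resazurin addition, reports the NADH left after a 5 min room-temperature reaction of 2 nM human LDH5 with 0.06 mM NADH and 0.2 mM pyruvate.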
DT40 TDP1 CPT – qHTS for Inhibitors of human tyrosyl-DNA phosphodiesterase 1 (TDP1): qHTS in cells in presence of CPT; chicken DT40 Tdp1-/-;hTDP1 cells + 20 nM CPT, ATP luminescence, 48 h; AID 686979, 2013; Potency, µM (titrated, usually from 46.2 µM), without a hit: top-dose activity change, negative = growth inhibition, most hits filed as inhibitors; hit rate 12% among 420,000; further: potency means the concentration at half of the fitted maximal effect; nearly all actives have a fitted effect of over 55% in size
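Chicken DT40 Tdp1-/- cells complemented with human TDP1, 400 cells/well, exposed to compounds plus 20 nM camptothecin for at least 48 h at 37 C; viability read as ATP content by CellTiter-Glo luminescence.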
Gal4-VP16 FLuc – VP16 counterscreen qHTS for inhibitors of ROR gamma transcriptional activity; Drosophila S2 Gal4-VP16 UAS-luciferase, luminescence, 20 h; Potency, µM (top dose mostly 53.6 µM), for inactives: at the top dose activity, negative = inhibition, hits mostly inhibitors; hit rate 3.5% among 310,000;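 further: Gal4-VP16 expression switched on by copper sulfate through the metallothionein promoter; potency means the concentration at half of the fitted maximal effect; nearly all actives have a fitted effect of over 50% in size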
TDP1 cell noCPT – qHTS for Inhibitors of human tyrosyl-DNA phosphodiesterase 1 (TDP1): qHTS in cells in absence of CPT; DT40 Tdp1-/- hTDP1 cells, no CPT, ATP luminescence, 48 h; Potency, µM (top dose mostly 46.2 µM), without a hit: top-dose activity change, negative = growth inhibition, actives largely listed as inhibitors; hit rate 15% among 420,000; AID 686978, 2013; further: potency means the concentration at half of the fitted maximal effect; nearly all actives have a fitted effect of over 55% in size
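Luminescent ATP content (CellTiter-Glo) served as the growth readout. Knockout chicken DT40 cells expressing human TDP1 were exposed to compounds without camptothecin for a minimum 48 hr at 37 °C.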
An asterisk follows results filed as active; [ ] = another dose, or the depositor's remark. Unless noted, the call rests on the fitted dose curve; in most records, active means well fitted curve in the direction sought with a large enough effect; inconclusive means small, poorly fitted or top-dose-only effect, or another doubt; inactive means no such curve, though single readings can be large; an effect the other way counts as inactive or inconclusive. Unless noted, on the % scale 0 is the no-effect control and ±100 the full control effect.

Results for COc1ccc(CCNC(=O)Cc2c(C)c3ccc(OC)c(C)c3oc2=O)cc1 ?
LDHA inh: 2

Results for Cc1ccccc1C1CCCN(C(=O)c2cc(COc3c(F)cccc3F)on2)C1 (stereo unspecified) ?
IL-1B inflam inh: 6; RORgamma inh: inconclusive; LDHA inh: -1; DT40 TDP1 CPT: 23µM*; Gal4-VP16 FLuc: -11%; TDP1 cell noCPT: 21µM*

What do the screens show for `O[C@H]1C[C@H](c2ccc(Cl)cc2)N(CC2CCCCC2)C[C@@H]1n1cc(C2CC2)nn1`?
IL-1B inflam inh: inconclusive; LDHA inh: 4; DT40 TDP1 CPT: 5.8µM*; TDP1 cell noCPT: 6.5µM*

Results for COc1ccc(-c2c(=O)n(OCc3ccccc3[N+](=O)[O-])c3ccccc3[n+]2[O-])c(OC)c1 ?
IL-1B inflam inh: -9; RORgamma inh: 15%; LDHA inh: 0; DT40 TDP1 CPT: inconclusive; Gal4-VP16 FLuc: 11%; TDP1 cell noCPT: 18µM*

What do the screens show for `COc1cc(NC(=S)N2CCc3ccccc3C2)cc(OC)c1`?
IL-1B inflam inh: 4; RORgamma inh: 14µM*; LDHA inh: -4; DT40 TDP1 CPT: 2%; Gal4-VP16 FLuc: inconclusive; TDP1 cell noCPT: -2%

What do the screens show for `O=C(Nc1ccccn1)c1ccc(Br)s1`?
IL-1B inflam inh: -64*; RORgamma inh: 37%[1.91 µM]; LDHA inh: -10; DT40 TDP1 CPT: 1%; Gal4-VP16 FLuc: 2%; TDP1 cell noCPT: -17%

How did COc1ccc(NC(=O)CSC2=Nc3ccccc3C3=NC(C)C(=O)N23)cc1Cl (stereo unspecified) do in these assays?
LDHA inh: -19

How did Cc1ccsc1C(=O)Nc1cccc2c1CCCC2 do in these assays?
LDHA inh: 1

How did O=C1NC[C@@H](CCCCN2CCN(Cc3ccccc3)C(=O)C2=O)N(CCC2CCCCC2)C1=O do in these assays?
IL-1B inflam inh: -3; LDHA inh: 0; DT40 TDP1 CPT: 0%; TDP1 cell noCPT: -18%

Results for CCOc1ccc(/C=C2\SC(=S)N(CCCC(=O)NCCCN3CCOCC3)C2=O)cc1 ?
IL-1B inflam inh: -89*; RORgamma inh: 0.4µM*; LDHA inh: -3; DT40 TDP1 CPT: 18µM*; Gal4-VP16 FLuc: 0.89µM*; TDP1 cell noCPT: inconclusive

How did COc1cccc(C2C(C#N)=C(N)Oc3cc(C)n(CCCN4CCOCC4)c(=O)c32)c1 (stereo unspecified) do in these assays?
LDHA inh: 7

What do the screens show for `N=c1c2c(n(Cc3ccc(Cl)cc3)c3c1CCC3)CCC2`?
IL-1B inflam inh: -67*; RORgamma inh: -8%; LDHA inh: -3; DT40 TDP1 CPT: 2.3µM*; Gal4-VP16 FLuc: inconclusive; TDP1 cell noCPT: 2.3µM*

What do the screens show for `CC(C)CC1C(=O)N(Cc2cn(Cc3ccco3)nn2)CCS(=O)(=O)N1Cc1ccc(-c2ccc(F)cc2)cc1` (stereo unspecified)?
IL-1B inflam inh: -72*; LDHA inh: -1; DT40 TDP1 CPT: inconclusive; TDP1 cell noCPT: 16µM*

What do the screens show for `O=C(c1ccncc1)N1c2ccccc2Sc2ccccc21`?
IL-1B inflam inh: 2; RORgamma inh: 20%; LDHA inh: -9; DT40 TDP1 CPT: 21µM*; Gal4-VP16 FLuc: -4%; TDP1 cell noCPT: 9.2µM*

What do the screens show for `COC(=O)c1sccc1S(=O)(=O)N(CC(=O)Nc1cccc(C)c1C)c1ccc(Cl)cc1`?
LDHA inh: -8

What do the screens show for `CCN(CC1CCCO1)C(=O)/C=C/c1ccc(C#N)cc1` (stereo unspecified)?
LDHA inh: 11
